{"source": "PubChem BioAssay (NCATS)", "note": "Results filed as inconclusive are left out. Calls of active or inactive are those of the source. The call rests on the fitted dose curve. Residues, ends and D or L forms follow the SMILES beside them. *: point of attachment. Hexanoyl = CCCCCC(=O)*", "data": [{"assay": "qHTS for inhibitors of Rabies Virus screened against the NCATS CANVASS Library (AID 1347402)", "conditions": "Rabies virus infection cell assay; series mostly up to 45.9 µM", "values": [{"smiles": "O=C(O)[C@@]12COC3(O)C1CCN1CC[C@H]3[C@@H]1c1c2[nH]c2ccccc12", "outcome": "inactive"}, {"smiles": "COc1cc2c(cc1OC)[C@@H](c1ccc3c(c1)OCO3)C(C)[C@@H](C)C2=O", "note": "(some centres undefined)", "outcome": "inactive"}, {"smiles": "C=C(NC(=O)c1csc(-c2nc3c(cc2O)-c2nc(cs2)C(=O)NC(C(C)O)C(=O)N/C(=C(\\C)O)c2nc(cs2)C(=O)NC2c4nc(cs4)C(=O)NC(COC(=O)c4c5c6c(cccc6n4O)COC(=O)[C@@H](OC4C[C@](C)(O)[C@H](N(C)C)[C@H](C)O4)C2OC5)c2nc-3cs2)n1)C(N)=O", "note": "(some centres undefined)", "outcome": "inactive"}, {"smiles": "C[C@@]12CCC[C@@](C)(C(=O)O)[C@H]1CC[C@]13C[C@H]4C[C@H](O[C@@]4(C)C1)[C@H]32", "outcome": "inactive"}, {"smiles": "Cc1cc(O)cc2oc(C[C@H](C)O)cc(=O)c12", "outcome": "inactive"}, {"smiles": "O=C1CC(c2ccc(O)cc2)Oc2cc(O)ccc21", "note": "(centres undefined)", "outcome": "inactive"}, {"smiles": "C=C1C(=O)C[C@H]2C[C@@H]1[C@]2(C)CCC=C(C)C", "outcome": "inactive"}, {"smiles": "C=C(C)CC[C@H](Cc1c(O)cc(O)c2c1O[C@H](c1ccc(O)cc1O)CC2=O)C(=C)C", "outcome": "inactive"}, {"smiles": "CC(=O)c1c(C)cc2c(c1O)C(=O)c1c(O)cc(O)cc1C2=O", "outcome": "inactive"}, {"smiles": "CC(C)=CCC/C(C)=C/Cc1cc([C@@H]2CC(=O)c3c(cc(O)c(CC=C(C)C)c3O)O2)ccc1O", "outcome": "inactive"}, {"smiles": "CC(=O)O[C@H]1c2ccccc2-c2c3c(cc4c2[C@@H]1N(C(C)=O)CC4)OCO3", "outcome": "inactive"}, {"smiles": "CO[C@@H]1[C@H](O)[C@@H](C)O[C@@H](OC[C@H]2/C=C/C=C/C(=O)C(C)C[C@H](C)C(O[C@@H]3O[C@H](C)CC4(OC(=O)O[C@@H]4C)C3O)[C@@H](C)/C=C/C(=O)OC2C)[C@@H]1OC", "note": "(some centres undefined)", "outcome": "inactive"}, {"smiles": "CC12C[C@]3(O)O[C@@H](O1)[C@]1(COC(=O)c4ccccc4)[C@@H]3CC21OC1OC(CO)C(O)C(O)C1O", "note": "(some centres undefined)", "outcome": "inactive"}, {"smiles": "C=C1CCC2C(C)(C(=O)O)CCC(CC/C(C)=C/C(=O)NC(CCC(N)=O)C(=O)O)[C@@]2(C)C1", "note": "(some centres undefined)", "outcome": "inactive"}, {"smiles": "CCCCCC(=O)N[C@@H](CC(C)C)C(=O)N[C@H](C=O)CCC(=O)O", "note": "(Hexanoyl-Leu-Glu-aldehyde)", "outcome": "inactive"}, {"smiles": "CC[C@H](O)CCCCC[C@@H]1NC(=O)[C@H]2CCCCN2C(=O)[C@H]([C@H](C)CC)NC(=O)[C@H](Cc2cn(OC)c3ccccc23)NC1=O", "outcome": "inactive"}, {"smiles": "CC1(C)[C@H](Br)CC[C@]23C[C@]4(C)C(=O)CC12C[C@H]34", "outcome": "inactive"}, {"smiles": "C[C@@]12CCC[C@@](C)(C(=O)O)[C@H]1CC[C@@]13C[C@@H](CC[C@H]12)[C@](C)(O)C3", "outcome": "inactive"}, {"smiles": "C=C1C[C@@]23C=CC(=O)[C@@](C)(CCC(=O)Nc4c(O)ccc(C(=O)O)c4O)C2C[C@@H]1CC3O", "note": "(some centres undefined)", "outcome": "inactive"}, {"smiles": "CO[C@@H]1[C@H](O)[C@@H](C)O[C@@H](OC[C@@H]2C(C)OC(=O)/C=C/[C@H](C)C(O[C@@H]3O[C@H](C)CC4(OC(=O)O[C@@H]4C)C3O)[C@@H](C)CC(C)C(=O)/C=C/[C@H]3OC23)[C@@H]1OC", "note": "(some centres undefined)", "outcome": "inactive"}, {"smiles": "COc1cc2c(cc1OC)[C@@H](c1ccc3c(c1)OCO3)C(C)C(C)C2=O", "note": "(some centres undefined)", "outcome": "inactive"}, {"smiles": "C/C1=C/[C@@H](C)[C@H](O)[C@@H](O)/C=C/CC/C=C/C(=O)O[C@@H]1[C@H](C)C(=O)/C=C/CC1CC(=O)NC(=O)C1", "outcome": "inactive"}, {"smiles": "C[C@@]12CCC[C@@](C)(C(=O)OP(=O)(O)OC[C@H]3O[C@@H](n4cnc5c(N)ncnc54)[C@H](O)[C@@H]3O)[C@H]1C[C@@H](O)[C@@]13C[C@@H](CC[C@@H]21)[C@](C)(O)C3", "outcome": "inactive"}, {"smiles": "C=C1C[C@@]23C=CC(=O)[C@@](C)(CCCC(C)C(=O)O)[C@@H]2C[C@@H]1CC3", "note": "(some centres undefined)", "outcome": "inactive"}, {"smiles": "CC(C)[C@]12CC[C@@]3(C)[C@H](C)CC[C@H](O)[C@@]3(CC1)c1cc3c(cc12)[nH]c1ccccc13", "outcome": "inactive"}, {"smiles": "COc1ccc2[nH]c3c(c2c1)CCN1C[C@H]2C[C@@H](OC(=O)c4cc(OC)c(OC)c(OC)c4)[C@H](OC)[C@@H](OC)[C@H]2C[C@H]31", "outcome": "inactive"}, {"smiles": "COc1cc(/C=C2/C(=O)N(c3ccc(O)cc3C(=O)O)[C@H](c3ccc(O)c(OC)c3)C2C(=O)Nc2ccc(O)cc2C(=O)O)ccc1O", "note": "(some centres undefined)", "outcome": "inactive"}, {"smiles": "CN1CC[C@@]23c4ccccc4N[C@@H]1[C@@]21CCN(C)[C@@H]3Nc2ccccc21", "outcome": "inactive"}, {"smiles": "C=C[C@]1(C)CC[C@@H]([C@H](C)C(=O)OCC)O1", "outcome": "inactive"}]}]}
